In PubChem BioAssay AID1456 (Vanderbilt High Throughput Screening Facility, 2008):
Screen size: about 190,000 compounds; about 4,100 (2.2%) were called active.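 Rule for the calls: active = thallium flux slope and its plate-corrected score both differing from the plate sample mean at a set confidence after two filtering rounds, in either direction; inactive = the rest.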 The list comes from a sample in which actives are over-represented; it also holds similar structures and randomly drawn compounds.

These molecules were tested against Solute carrier family 12 member 5 (Homo sapiens) (UniProt Q9H2X9) (assay: modulation of human KCC2 ion transport – cell-based, HEK293 KCC2, FluoZin-2 fluorescence, MLSMR, primary screen (AID 1456;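 for B-score of Tl+ flux slope (higher = more flux/activation; lower = inhibition): slope of fluorescence scaled to starting intensity during 10 to 20 s after thallium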)). Conditions: KCC2 cells, thallium flux FluoZin-2 fluorescence; at 10 µM.
Sequence of Solute carrier family 12 member 5 (Homo sapiens) (Q9H2X9 whole entry, looked up): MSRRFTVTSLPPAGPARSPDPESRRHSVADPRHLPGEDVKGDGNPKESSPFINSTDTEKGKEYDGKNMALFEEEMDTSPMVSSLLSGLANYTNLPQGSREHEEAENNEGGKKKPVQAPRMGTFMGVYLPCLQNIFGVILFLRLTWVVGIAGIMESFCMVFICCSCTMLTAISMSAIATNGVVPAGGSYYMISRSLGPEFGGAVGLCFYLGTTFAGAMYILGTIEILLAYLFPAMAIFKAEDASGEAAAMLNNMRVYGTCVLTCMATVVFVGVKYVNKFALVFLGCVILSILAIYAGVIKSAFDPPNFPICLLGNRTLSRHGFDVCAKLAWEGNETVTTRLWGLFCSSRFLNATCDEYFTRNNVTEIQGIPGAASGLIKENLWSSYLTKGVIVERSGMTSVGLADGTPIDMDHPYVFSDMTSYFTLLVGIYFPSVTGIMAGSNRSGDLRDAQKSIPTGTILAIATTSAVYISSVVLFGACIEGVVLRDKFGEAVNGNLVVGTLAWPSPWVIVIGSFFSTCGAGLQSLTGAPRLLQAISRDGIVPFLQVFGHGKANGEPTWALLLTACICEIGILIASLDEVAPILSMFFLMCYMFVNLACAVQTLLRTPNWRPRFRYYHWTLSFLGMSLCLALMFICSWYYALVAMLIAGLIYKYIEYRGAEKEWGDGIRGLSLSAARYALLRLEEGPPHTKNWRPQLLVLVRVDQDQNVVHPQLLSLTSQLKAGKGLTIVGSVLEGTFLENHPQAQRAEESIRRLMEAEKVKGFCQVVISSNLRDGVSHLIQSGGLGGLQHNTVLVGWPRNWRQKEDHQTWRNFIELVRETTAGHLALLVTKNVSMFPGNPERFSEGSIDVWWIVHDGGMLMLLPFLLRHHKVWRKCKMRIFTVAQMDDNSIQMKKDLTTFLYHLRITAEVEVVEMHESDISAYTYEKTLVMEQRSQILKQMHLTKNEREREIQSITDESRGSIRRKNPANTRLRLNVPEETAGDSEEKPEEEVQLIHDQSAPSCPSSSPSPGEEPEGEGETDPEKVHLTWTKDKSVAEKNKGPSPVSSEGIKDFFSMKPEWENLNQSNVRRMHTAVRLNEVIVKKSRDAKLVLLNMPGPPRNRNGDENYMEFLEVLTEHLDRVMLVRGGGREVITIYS
With O=C(NCc1cccs1)C1CCN(S(=O)(=O)c2ccc(Cl)cc2)CC1 the B-score of Tl+ flux slope (higher = more flux/activation; lower = inhibition) was -0.17 (inactive).
With N#Cc1c(-c2cccs2)nc(SCC(=O)c2ccc(Br)cc2)[nH]c1=O the B-score of Tl+ flux slope (higher = more flux/activation; lower = inhibition) was -4.31 (inactive).
For C/C(=N\Nc1cccc(C(=O)O)c1)c1ccc2c(c1)Nc1ccccc1S2, the B-score of Tl+ flux slope (higher = more flux/activation; lower = inhibition) was -3.29 (inactive).
Cc1ccc(NC(=O)Nc2cc(-c3ccccc3)nn2C)cc1Cl was tested, and the B-score of Tl+ flux slope (higher = more flux/activation; lower = inhibition) was 0.308 (inactive).
C=CCC1(C#N)C(=S)NC(C)=C(C(=O)OCC)C1c1ccccc1 (stereo not drawn) was tested, and the B-score of Tl+ flux slope (higher = more flux/activation; lower = inhibition) was -0.00243 (inactive).
In the case of O=C(c1cc(-c2cccc(O)c2)on1)N1CCc2ccccc2C1, the B-score of Tl+ flux slope (higher = more flux/activation; lower = inhibition) is reported as -2.87 (inactive).
For COc1ccc(NC(=S)Nc2ccccc2Cl)cn1, the B-score of Tl+ flux slope (higher = more flux/activation; lower = inhibition) was 0.811 (inactive).
In the case of COC(=O)CSc1ncnc2c1cnn2-c1ccc(C)cc1C, the B-score of Tl+ flux slope (higher = more flux/activation; lower = inhibition) is reported as 0.528 (inactive).
In the case of Nc1nnnn1/N=C/c1cc([N+](=O)[O-])ccc1O, the B-score of Tl+ flux slope (higher = more flux/activation; lower = inhibition) is reported as -0.19 (inactive).
For COc1cccc(CNC(=O)c2n[nH]c3ccccc23)c1, the B-score of Tl+ flux slope (higher = more flux/activation; lower = inhibition) was -0.482 (inactive).
With CC(C)n1c(O)c(N=Nc2ccccn2)c2ccccc21 the B-score of Tl+ flux slope (higher = more flux/activation; lower = inhibition) was 5.67 (active).
For N#Cc1ccc(C(=O)Nc2cccc3cccnc23)c(F)c1, the B-score of Tl+ flux slope (higher = more flux/activation; lower = inhibition) was 0.429 (inactive).
In the case of NNC(=O)c1ccc(COCC(F)(F)C(F)F)cc1, the B-score of Tl+ flux slope (higher = more flux/activation; lower = inhibition) is reported as 0.0302 (inactive).
In the case of O=C(Oc1c(-c2ccco2)oc2ccccc2c1=O)c1cccnc1, the B-score of Tl+ flux slope (higher = more flux/activation; lower = inhibition) is reported as 40.4 (active).
O=C(NCc1cccnc1)C(=O)Nc1nc(-c2ccccc2)cs1 was tested, and the B-score of Tl+ flux slope (higher = more flux/activation; lower = inhibition) was -0.384 (inactive).
CCOC(=O)CC1C(=O)NCCN1c1nc2c(C)cccn2c(=O)c1/C=C1\SC(=S)N(C(C)CC)C1=O (stereo not drawn) was tested, and the B-score of Tl+ flux slope (higher = more flux/activation; lower = inhibition) was “inactive”.
In the case of c1ccc2c(NC3C4CC5CC(C4)CC3C5)nc(N3CCOCC3)nc2c1 (stereo not drawn), the B-score of Tl+ flux slope (higher = more flux/activation; lower = inhibition) is reported as -0.0419 (inactive).
For CC1=C(C(N)=O)C(c2ccc3c(c2)OCO3)n2nc(-c3cccc(C)c3)nc2N1 (stereo not drawn), the B-score of Tl+ flux slope (higher = more flux/activation; lower = inhibition) was -0.546 (inactive).
With Cc1n[nH]c(=S)n1/N=C/c1ccc(Br)o1 the B-score of Tl+ flux slope (higher = more flux/activation; lower = inhibition) was -0.354 (inactive).
COC(=O)c1cc2occc2n1Cc1nc(-c2ccccc2C)oc1C was tested, and the B-score of Tl+ flux slope (higher = more flux/activation; lower = inhibition) was 0.574 (inactive).
With CC(O)c1nc2c(c(=O)n(C)c(=O)n2C)n1C (stereo not drawn) the B-score of Tl+ flux slope (higher = more flux/activation; lower = inhibition) was 0.852 (inactive).
In the case of NC(=O)NC(=O)CSc1nc2cc([N+](=O)[O-])ccc2n1-c1cccc(C(F)(F)F)c1, the B-score of Tl+ flux slope (higher = more flux/activation; lower = inhibition) is reported as 6.95 (active).
For CN(C(=O)CSc1nnc(-c2c[nH]c3ccccc23)o1)C1CCS(=O)(=O)C1 (stereo not drawn), the B-score of Tl+ flux slope (higher = more flux/activation; lower = inhibition) was -0.897 (inactive).
In the case of CC(C)CCNC(=O)C1CCC(CNc2c(N3CCC(C)CC3)c(=O)c2=O)CC1 (stereo not drawn), the B-score of Tl+ flux slope (higher = more flux/activation; lower = inhibition) is reported as 0.284 (inactive).
For C/C(=N/NC(=O)CC(=O)N/N=C(\C)c1ccc([N+](=O)[O-])cc1)c1ccc([N+](=O)[O-])cc1, the B-score of Tl+ flux slope (higher = more flux/activation; lower = inhibition) was -0.738 (inactive).
With c1ccc(-c2nnc(SCc3nc4ccccc4[nH]3)o2)cc1 the B-score of Tl+ flux slope (higher = more flux/activation; lower = inhibition) was -1.33 (inactive).
For CC(NC(=O)C(C)(C)C)C(c1cccs1)N1CCN(Cc2ccccc2)CC1 (stereo not drawn), the B-score of Tl+ flux slope (higher = more flux/activation; lower = inhibition) was 0.428 (inactive).
With COc1ccc(F)cc1S(=O)(=O)N1CCCCC1 the B-score of Tl+ flux slope (higher = more flux/activation; lower = inhibition) was -0.191 (inactive).
For Oc1ccc2ccccc2c1C=Nc1ccccc1, the B-score of Tl+ flux slope (higher = more flux/activation; lower = inhibition) was -0.244 (inactive).
For O=C(Cn1c(-c2ccc(Cl)cc2)noc1=O)N1CCN(c2ccccc2F)CC1, the B-score of Tl+ flux slope (higher = more flux/activation; lower = inhibition) was -4.49 (active).
For CC(=O)c1cccc(S(=O)(=O)N2CCC(n3nnc4cc(F)ccc43)CC2)c1, the B-score of Tl+ flux slope (higher = more flux/activation; lower = inhibition) was -0.212 (inactive).
Cn1cc(CCC(=O)NCc2ccc3c(c2)OCO3)c2ccccc21 was tested, and the B-score of Tl+ flux slope (higher = more flux/activation; lower = inhibition) was -1.1 (inactive).
With O=c1c(-c2ccc(Cl)cc2)[n+]([O-])c2ccccc2n1OCc1nc2ccccc2[nH]1 the B-score of Tl+ flux slope (higher = more flux/activation; lower = inhibition) was 2.99 (inactive).
CC(OC(=O)c1ccccc1N1C(=O)C2C3CCC(C3)C2C1=O)C(=O)c1ccccc1 (stereo not drawn) was tested, and the B-score of Tl+ flux slope (higher = more flux/activation; lower = inhibition) was 0.138 (inactive).
For CCOc1cccc(C(=O)Nc2nnc(-c3cccs3)s2)c1, the B-score of Tl+ flux slope (higher = more flux/activation; lower = inhibition) was -0.21 (inactive).
With CCOC(=O)C1=C(N)N2C(=O)C(C)SC2=C(C(=O)OCC)C1c1cc(OC)c(OC)c(OC)c1 (stereo not drawn) the B-score of Tl+ flux slope (higher = more flux/activation; lower = inhibition) was -0.308 (inactive).
For O=C(OCN1C(=O)c2ccccc2C1=O)/C(=C\c1ccco1)NC(=O)c1ccccc1, the B-score of Tl+ flux slope (higher = more flux/activation; lower = inhibition) was 0.982 (inactive).
In the case of Cc1nnsc1C(=O)NCc1c(F)cccc1Cl, the B-score of Tl+ flux slope (higher = more flux/activation; lower = inhibition) is reported as 0.221 (inactive).
COc1ccc(-n2cnnc2SCC(=O)Nc2cccc([N+](=O)[O-])c2)cc1 was tested, and the B-score of Tl+ flux slope (higher = more flux/activation; lower = inhibition) was 0.774 (inactive).
With NS(=O)(=O)c1ccc(CNC(=O)c2cnccn2)cc1 the B-score of Tl+ flux slope (higher = more flux/activation; lower = inhibition) was 1.11 (inactive).
In the case of Cc1ccc(S(=O)(=O)N(C)CC(=O)OCC(=O)Nc2ccccc2)cc1, the B-score of Tl+ flux slope (higher = more flux/activation; lower = inhibition) is reported as -1.25 (inactive).
COC(=O)c1ccc(S(=O)(=O)NCc2ccccc2)n1C was tested, and the B-score of Tl+ flux slope (higher = more flux/activation; lower = inhibition) was -0.343 (inactive).
With CCN(CC)S(=O)(=O)c1cccc(-c2n[nH]c(=S)n2/N=C/c2ccc(C(=O)OC)cc2)c1 the B-score of Tl+ flux slope (higher = more flux/activation; lower = inhibition) was 2.87 (active).
In the case of Cc1cccc(OCc2ccc(C(=O)Nc3ccc(F)cc3)cc2)c1, the B-score of Tl+ flux slope (higher = more flux/activation; lower = inhibition) is reported as 0.491 (inactive).
For CC1CCN(Cc2nc(-c3ccc(Cl)cc3)no2)CC1, the B-score of Tl+ flux slope (higher = more flux/activation; lower = inhibition) was -0.00541 (inactive).
CN(Cc1cccc2ncccc12)C(=O)CC1C(=O)NCCN1Cc1ccc(F)cc1 (stereo not drawn) was tested, and the B-score of Tl+ flux slope (higher = more flux/activation; lower = inhibition) was -0.00882 (inactive).
CCN(CC)CCCN=C(N)N was tested, and the B-score of Tl+ flux slope (higher = more flux/activation; lower = inhibition) was 0.285 (inactive).
For CCO[C@H]1OC(C(=O)N2CCN(Cc3ccccc3)CC2)=C[C@@H](c2cn(C(C)=O)c3ccccc23)[C@@H]1CCCO, the B-score of Tl+ flux slope (higher = more flux/activation; lower = inhibition) was -0.421 (inactive).
For O=C(Cc1csc(Nc2nc(=S)[nH]c3ccccc23)n1)NCCCN1CCN(c2cccc(Cl)c2)CC1, the B-score of Tl+ flux slope (higher = more flux/activation; lower = inhibition) was 18.7 (active).
In the case of CC1CN(c2nc(Nc3ccccc3)nc(N)c2[N+](=O)[O-])CC(C)O1 (stereo not drawn), the B-score of Tl+ flux slope (higher = more flux/activation; lower = inhibition) is reported as -0.457 (inactive).
For CC1C(=O)NC(=O)C1c1ccccc1 (stereo not drawn), the B-score of Tl+ flux slope (higher = more flux/activation; lower = inhibition) was 0.0909 (inactive).
For CC(Sc1nc2ccccc2c(=O)n1Cc1ccco1)C(=O)c1ccccc1 (stereo not drawn), the B-score of Tl+ flux slope (higher = more flux/activation; lower = inhibition) was -0.121 (inactive).
For S=c1[nH]nc(CSCc2ccc(Cl)cc2Cl)n1-c1ccccc1, the B-score of Tl+ flux slope (higher = more flux/activation; lower = inhibition) was 38.3 (active).
For Cc1ccc(C(=O)Nc2nc(N)n(-c3ccccc3)n2)cc1, the B-score of Tl+ flux slope (higher = more flux/activation; lower = inhibition) was 0.00295 (inactive).
With COc1ccc(C(=O)NC2(C(F)(F)F)NC(=O)N(CCCc3ccccc3)C2=O)c(OC)c1OC (stereo not drawn) the B-score of Tl+ flux slope (higher = more flux/activation; lower = inhibition) was -3.82 (active).
In the case of Cc1sc2ncnc(Sc3nc4ccccc4s3)c2c1C, the B-score of Tl+ flux slope (higher = more flux/activation; lower = inhibition) is reported as 2.96 (active).
For CCNC(=S)N1CCN(CCN=CC2=C(O)CC(C)(C)CC2=O)CC1, the B-score of Tl+ flux slope (higher = more flux/activation; lower = inhibition) was -0.763 (inactive).
In the case of Cn1cnc(S(=O)(=O)Nc2ccc3c(c2)OCCO3)c1, the B-score of Tl+ flux slope (higher = more flux/activation; lower = inhibition) is reported as 1.1 (inactive).
